Hit rate of the full screen: of about 3,000 compounds, about 1,800 (60%) were called active. The set was probably picked from earlier hits. A selection follows. A number with no mark means an inactive call.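 Rule for the calls: active = activation at or above a set limit, or at least 3 SD above the negative control mean; inactive = the rest.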

In the assay the target is Nuclear receptor subfamily 1 group D member 1 (Homo sapiens) (UniProt P20393). As to the kind of experiment: modulators of Rev-erb alpha DNA binding, confirmation, biochemical, FITC-DNA, fluorescence polarization, single point (AID 1259319).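 Note: 0% = 35 nM protein with DMSO and 100% = 750 nM protein high control.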 The conditions noted are these: 90 min, at 25 µM, hits give high values.
Nuclear receptor subfamily 1 group D member 1 (Homo sapiens), sequence (P20393 whole entry, looked up): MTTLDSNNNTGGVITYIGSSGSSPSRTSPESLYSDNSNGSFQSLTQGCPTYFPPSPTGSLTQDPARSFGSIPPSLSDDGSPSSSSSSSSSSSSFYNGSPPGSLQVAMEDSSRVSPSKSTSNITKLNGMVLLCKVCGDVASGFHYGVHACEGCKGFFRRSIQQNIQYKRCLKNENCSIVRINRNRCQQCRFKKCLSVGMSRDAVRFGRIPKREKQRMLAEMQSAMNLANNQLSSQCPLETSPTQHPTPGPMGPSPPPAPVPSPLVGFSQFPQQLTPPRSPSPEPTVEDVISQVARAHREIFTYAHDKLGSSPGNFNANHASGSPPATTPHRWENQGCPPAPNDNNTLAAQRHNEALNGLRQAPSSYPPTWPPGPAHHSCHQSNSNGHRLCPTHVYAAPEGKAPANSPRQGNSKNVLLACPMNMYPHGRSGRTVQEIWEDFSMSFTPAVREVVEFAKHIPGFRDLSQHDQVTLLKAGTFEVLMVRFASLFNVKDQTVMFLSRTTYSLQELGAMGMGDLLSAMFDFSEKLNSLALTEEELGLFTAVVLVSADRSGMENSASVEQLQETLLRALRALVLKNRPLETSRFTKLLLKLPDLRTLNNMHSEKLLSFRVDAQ
`O=C(COC(=O)c1ccccc1SCC(=O)NC1CCCCC1)NC1CCCCC1`: the activation is 86.9% (active).
On to `COc1cccc(-c2ccc(C#N)c(SCC(=O)NCCc3ccc(Cl)cc3)n2)c1`, for which the activation was 13.2%.
Take `CC(=O)c1cc(C#N)c(SCC(=O)Nc2nccs2)nc1C`: the activation was 29% (active).
As to `Cc1cccc(Nc2nc3c(S(=O)(=O)c4ccccc4)nnn3c3ccccc23)c1C`, the activation was 15.8%.
Regarding `CC(C)Cn1c(CN(Cc2ccccc2)Cc2ccccc2)nc2c1c(=O)n(C)c(=O)n2C`, the activation is 48.3% (active).
In the case of `COC(=O)c1ccc(NC(=O)c2cc(Cl)ccc2OC)cc1`, the activation was 32.8% (active).
In the case of `C=CCn1c(=NC(=O)c2cccs2)sc2cc(NC(C)=O)ccc21`, the activation is 33.8% (active).
The result for `COc1cc2c(cc1NC(=O)CN1CCN(S(=O)(=O)c3ccc(F)cc3)CC1)oc1ccccc12` reads 3.46%; that for `COc1cc(OC)c(N2CC(C(=O)Nc3cc(Cl)ccc3N3CCOCC3)CC2=O)cc1Cl` (configuration not stated), 1.79%; that for `CCOC(=O)c1sc(=NC(=O)c2ccc(Br)cc2)n(C)c1C`, 26.1% (active).
`CCN1C(=O)/C(=C\N2CCN(c3cccc(Cl)c3)CC2)SC1=S`: the activation was 204% (active).
The result for `Cc1cc(Br)ccc1NC(=O)c1sc2ncn(CC(=O)N3CCN(c4ccccn4)CC3)c(=O)c2c1C` reads 37.6% (active); that for `C[n+]1ccc(/C=C/c2c[nH]c3ccccc23)cc1`, 136% (active); that for `Cc1ccc(C(=O)Nc2nnc(-c3cccs3)s2)cc1C`, -3.7%.
The result for `Cc1cc(=O)oc(C)c1C(=O)N1CCCCC1` reads -0.804%.
In the case of `COc1ccc(S(=O)(=O)N2CCN(c3ncnc4c(-c5ccccc5)nsc34)CC2)cc1`, the activation was 8.1%.
As to `Cc1cc(Br)cn2c(Cc3ccccc3C(F)(F)F)c(-c3ccc(Cl)cc3)nc12`, the activation is 7.64%.
In the case of `Cc1cc(C)c(/C=C2\C(=O)Nc3ccccc32)[nH]1`, the activation is 32.5% (active).
The result for `CCOC(=O)c1ccc(NC(=S)Nc2cc(C)cc(C)n2)cc1` reads 4.33%; that for `CCOc1nc(-c2ccc(OC)cc2)ccc1-c1noc(-c2cc(OC)c(OC)c(OC)c2)n1`, 22.3% (active).
As for `S=c1nccc(-c2cc(Cl)sc2Cl)[nH]1`, the activation is 36.6% (active).
Turning to `CCCCCn1nnnc1C1c2ccccc2C(=O)N1Cc1ccco1` (configuration not stated), the activation is -8.88%.
For the molecule `CCn1c(SCC(=O)Nc2cccc(F)c2)nnc1-c1cc2cc(Br)ccc2o1`, the activation was 26.2% (active).
Consider `Cc1cc(N/C=C\C(=O)c2ccc(Cl)c(Cl)c2)no1`, for which the activation is 4.17%.
On to `Cc1ccc(-n2nc3cc(C)c(NC(=O)c4cccnc4)cc3n2)cc1`, for which the activation was 0.139%.
For the molecule `O=C(CCn1c(SCC(=O)c2ccccc2)nc2ccccc2c1=O)NCc1ccc(F)cc1`, the activation was 36.3% (active).
For the molecule `O=C(NCc1ccc(Cl)cc1)c1cc2c(nc3sccn32)s1`, the activation is 19.2% (active).
The result for `COc1ccc(-c2csc3ncnc(N4CCN(S(=O)(=O)c5ccccc5C#N)CC4)c23)cc1` reads 14.6%; that for `c1ccc(-c2cc(-c3nnc4sc(-c5ccccn5)nn34)[nH]n2)cc1`, 26.1% (active).
The result for `CCOC(=O)c1c(C)oc2cc(Br)c(OCC(N)=O)cc12` reads 40.3% (active); that for `COc1ccc2sc(-c3ccc(S(C)(=O)=O)cc3)c(-c3ccc(C(N)=O)cc3)c2c1`, 5.94%.
The same measure for `Cc1nc2nc(SCC(=O)Nc3cccc(F)c3)[nH]c2cc1Br`: 20% (active).
As for `O=C1CCCC2=C1C(c1ccccc1)n1c(s/c(=C/c3cccc(F)c3)c1=O)=N2` (configuration not stated), the activation was 30% (active).
The same measure for `Fc1c(F)c(C(F)(F)F)c(F)c(F)c1N1CCN(c2ccc3nnc(C(F)(F)F)n3n2)CC1`: 40% (active); for `N#Cc1ccccc1Sc1ccccc1C(=O)OCC(=O)NC1CCCCC1`: 35.9% (active); for `CCCCNC(=O)CSc1nc2n[nH]c(C)c2c(=N)n1-c1cccc(Cl)c1C`: 26.6% (active).
`O=C(CCn1c(=S)[nH]c2cc3c(cc2c1=O)OCO3)NCc1ccc(Cl)cc1`: the activation was 9.29%.
As to `Cc1nc2nc(SCC(=O)c3ccccc3)[nH]c2cc1Br`, the activation is 45% (active).
Turning to `Cc1ccc(-n2c(SCC(=O)NCCC3=CCCCC3)nc3n[nH]c(C)c3c2=N)cc1Cl`, the activation is 14.5%.
Consider `CC(C)OCCCNC(=O)CN1C(=O)/C(=C/c2ccccc2F)Oc2ccccc21`, for which the activation was -0.363%.
As for `CC1(C)Cc2nc3sc4c(SCC(=O)NC(c5ccccc5)c5ccccc5)ncnc4c3cc2CO1`, the activation was 138% (active).
Consider `CCC(C)C1(C2CCCC2)NC(=O)NC1=O` (configuration not stated), for which the activation was -1.67%.
With `COc1nc(-c2ccc(Cl)cc2)ccc1-c1noc(-c2cccs2)n1`, the activation was 46.9% (active).
The result for `CN1C(=O)c2ccc(C(=O)Nc3ccc(Br)cn3)cc2C1=O` reads 30.1% (active).
Regarding `COc1ccc(CCNC(=O)CSc2nc(-c3ccc(OC)c(OC)c3)ccc2C#N)cc1`, the activation was 37% (active).
In the case of `CCC(C(=O)NC1CCCC1)N(C(=O)c1snc(C(N)=O)c1N)c1ccc2c(c1)OCCO2` (configuration not stated), the activation is 20.2% (active).
Take `CCCCCCSc1ccc(-c2nc3ccc(Cl)cn3c2NCc2ccccc2)cc1`: the activation was 12.7%.
Regarding `COc1ccc(Cc2nnc(NC(=O)c3ccc(OC)cc3OC)s2)cc1`, the activation is 9.03%.
For `COc1ccc(CNC(=O)c2nnn(CC(=O)Nc3cc(C)cc(C)c3)c2N)cc1`, the activation was 21.9% (active).
With `CC1(C)CC2CC(C)(CN2c2ncnc3ccc(Br)cc23)C1` (configuration not stated), the activation is 14%.
The result for `CC(C)C(C)NC(=O)COc1nc2ccccc2nc1N(C)C1CCCCC1` (configuration not stated) reads 7.89%.
The result for `Cc1cccc(N(CC(=O)Nc2ccc(-c3nc4ccc(C)cc4s3)cc2)S(C)(=O)=O)c1` reads 22.1% (active).

Source of the values: PubChem BioAssay AID1259319 (Sanford-Burnham Center for Chemical Genomics, 2017).
